The results in this text go back to PubChem BioAssay (NCATS).

Assay [1] is described as follows: qHTS of pediatric cancer cell lines to identify multiple opportunities for drug repurposing: Primary screen for NB-EBc1 cells (AID 1347095). Also: potency is read from the fitted curve at half-maximal effect. Summed up:
(§1)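 Cells plated at 500-1,000/well in growth medium, compounds added after 5 h. MIPE tested at 11 points (from 0.78 nM), NPC at 8 points (from 0.59 nM). CellTiter-Glo luminescence after 48 h; concentration-response curves from primary screen.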
For orientation: Quantitative high-throughput screening tests each substance at several concentrations.

Assay [2] is described as follows: qHTS of pediatric cancer cell lines to identify multiple opportunities for drug repurposing: Primary screen for U-2 OS cells (AID 1347096). Also: nearly all actives have a fitted effect of over 50% in size. Summed up: (§2)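 Cells (500-1,000/well) in growth media were settled 5 h at 37 degrees C, then given compounds for 48 h. Viability was read as CellTiter-Glo luminescence. Primary runs used MIPE at 11 points (0.78 nM-46 µM) and NPC at 8 points (0.59 nM-46 µM); follow-ups used 11 points.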

A short description of assay [3]: qHTS of pediatric cancer cell lines to identify multiple opportunities for drug repurposing: Primary screen for Rh18 cells (AID 1347102). Also: nearly all actives have a fitted effect of over 65% in size. Also: potency is read from the fitted curve at half-maximal effect. Summed up: as §2
Assay [4] in a line: qHTS of pediatric cancer cell lines to identify multiple opportunities for drug repurposing: Primary screen for OHS-50 cells (AID 1347103). Also: potency is read from the fitted curve at half-maximal effect; nearly all actives have a fitted effect of over 40% in size. Summed up:
(§3)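 Cells (500-1,000/well) rested 5 h, then received compounds for 48 h; metabolically active cells were measured by CellTiter-Glo luminescence. Final concentrations spanned up to 46 µM (MIPE, 11-point) or 0.59 nM-46 µM (NPC, 8-point) in primary screens, 11-point in follow-ups.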

Assay [5] in a line: qHTS of pediatric cancer cell lines to identify multiple opportunities for drug repurposing: Primary screen for RD cells (AID 1347104). Also: nearly all actives have a fitted effect of over 55% in size. Also: potency is read from the fitted curve at half-maximal effect. The method in brief: as §1
Assay [6] in a line: qHTS of pediatric cancer cell lines to identify multiple opportunities for drug repurposing: Primary screen for MG 63 (6-TG R) cells (AID 1347105). Also: nearly all actives have a fitted effect of over 50% in size. Also: potency is read from the fitted curve at half-maximal effect. The method in brief:
as §1

Assay [7] in a line: qHTS of pediatric cancer cell lines to identify multiple opportunities for drug repurposing: Primary screen for control Hh wild type fibroblast cells (AID 1347106).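 Also: series mostly up to about 46 µM; a drop in luminescence marks cytotoxicity and a rise apparent proliferation; nearly all actives have a fitted effect of over 55% in size.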 Summed up: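 Viability after 48 h compound treatment at 37C, 500-1,000 cells/well, read as ATP luminescence with CellTiter-Glo. Primary screens used 11-point (MIPE, 0.78 nM-46 µM) or 8-point (NPC, 0.59 nM-46 µM) final concentrations; follow-up screens used 11-point dilutions.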

Assay [8] is described as follows: qHTS of pediatric cancer cell lines to identify multiple opportunities for drug repurposing: Primary screen for A673 cells (AID 1347092). Also: potency is read from the fitted curve at half-maximal effect; nearly all actives have a fitted effect of over 45% in size. Summed up: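 A673 cells (500-1,000 cells/well in growth media) were pre-incubated 5 h at 37 degrees C, then exposed to compounds for 48 h. Viability was read as CellTiter-Glo luminescence; concentration-response curves came directly from the primary screen.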

Assay [9] is described as follows: qHTS of pediatric cancer cell lines to identify multiple opportunities for drug repurposing: Primary screen for SK-N-MC cells (AID 1347093). Also: potency is read from the fitted curve at half-maximal effect. The method in brief:
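Metabolically active cells were quantified by ATP-dependent luminescence (CellTiter-Glo, 15 min at room temperature) following 48 h treatment. Cells had been plated at 500-1,000 per well and settled for 5 h beforehand.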

A short description of assay [10]: qHTS of pediatric cancer cell lines to identify multiple opportunities for drug repurposing: Primary screen for LAN-5 cells (AID 1347100). Also: potency is read from the fitted curve at half-maximal effect. The method in brief:
as §2

Assay [11] can be described thus: qHTS of pediatric cancer cell lines to identify multiple opportunities for drug repurposing: Primary screen for Rh30 cells (AID 1347107). Also: series mostly up to about 46 µM; nearly all actives have a fitted effect of over 75% in size. Summed up:
as §2

A short description of assay [12]: qHTS of pediatric cancer cell lines to identify multiple opportunities for drug repurposing: Primary screen for BT-37 cells (AID 1347094). Also: potency is read from the fitted curve at half-maximal effect. Summed up: as §1
The nature of assay [13]: qHTS of pediatric cancer cell lines to identify multiple opportunities for drug repurposing: Primary screen for NB1643 cells (AID 1347099). Also: nearly all actives have a fitted effect of over 50% in size. Also: potency is read from the fitted curve at half-maximal effect. The method in brief: as §1
A short description of assay [14]: qHTS of pediatric cancer cell lines to identify multiple opportunities for drug repurposing: Primary screen for SJ-GBM2 cells (AID 1347091). Also: potency is read from the fitted curve at half-maximal effect. The method in brief: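 Eight- or eleven-point concentration series, 48 h treatment at 37 degrees C in growth media; readout CellTiter-Glo luminescence. Potency and efficacy were taken from the concentration-response curves.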

The nature of assay [15]: qHTS of pediatric cancer cell lines to identify multiple opportunities for drug repurposing: Primary screen for Saos-2 cells (AID 1347097). Also: nearly all actives have a fitted effect of over 40% in size. Also: potency is read from the fitted curve at half-maximal effect. The method in brief: as §1
Assay [16] is described as follows: qHTS of pediatric cancer cell lines to identify multiple opportunities for drug repurposing: Primary screen for Rh41 cells (AID 1347108). Also: nearly all actives have a fitted effect of over 70% in size. Also: potency is read from the fitted curve at half-maximal effect. The method in brief: as §1
Assay [17] can be described thus: qHTS of pediatric cancer cell lines to identify multiple opportunities for drug repurposing: Confirmatory screen for NB1643 cells (AID 1347109). Also: nearly all actives have a fitted effect of over 45% in size. The method in brief:
as §2

A short description of assay [18]: qHTS of pediatric cancer cell lines to identify multiple opportunities for drug repurposing: Primary screen for SK-N-SH cells (AID 1347098). Also: potency is read from the fitted curve at half-maximal effect; nearly all actives have a fitted effect of over 65% in size. The method in brief:
as §3

Assay [19] can be described thus: qHTS of pediatric cancer cell lines to identify multiple opportunities for drug repurposing: Primary screen for BT-12 cells (AID 1347101). Also: nearly all actives have a fitted effect of over 25% in size. Also: potency is read from the fitted curve at half-maximal effect. The method in brief: as §3

The structures appear in SMILES notation. Values joined by “and” are separate entries in the source; they are usually repeats but may differ in a detail not shown here. Equal entries are not always repeated. Inconclusive results are not listed. Active and inactive are the calls of the source. Calls follow the shape of the dose curve; as a rule, active = well fitted curve in the direction sought with a large enough effect; inconclusive = small, poorly fitted or top-dose-only effect, or another doubt; inactive = no such curve, though single readings can be large; an effect the other way counts as inactive or inconclusive.

In the case of `COc1ccc(-c2c(-c3ccc(O)cc3O)n[nH]c2C)cc1`, the Potency in assay [1] is 38.2 µM (active); in [4] it was 44.4 µM (active). Also, the Potency result in [2], in assay [3], in [5], in assay [6] and in assay [7] was “inactive” throughout.
For the compound `COc1c(Cl)cc2c([nH]c3cnccc32)c1NC(=O)c1cccnc1C`, the Potency was 0.469 µM (active) in assay [8] and 1.32 µM (active) in [9]. Moreover, the Potency entry in assay [1], in assay [2], in assay [10] and in assay [11] was “inactive” throughout.
For the compound `COc1cc(F)c(F)c(Nc2ccc(I)cc2F)c1NS(=O)(=O)C1(C[C@H](O)CO)CC1`, in assay [9], the Potency was 16.6 µM (active). The Potency result in [12], in [1], in [13], in assay [10], in assay [3] and in [6] was “inactive” in each case.
Turning to `N#Cc1ccc(C(c2ccc(C#N)cc2)n2cncn2)cc1`, the Potency entry in assay [14], in assay [1], in assay [2], in assay [10] and in assay [3] was “inactive” in each case.
`Cc1cc(-c2ccc(CC(=O)Nc3ccc(-c4cccnc4)cc3)cc2)ccn1`: the Potency in assay [8] was 23.5 µM (active). Also, the Potency entry in assay [12], in assay [3], in assay [6] and in assay [7] was “inactive” in each case.
For the compound `Cc1oncc1C(=O)Nc1ccc(C(F)(F)F)cc1`, the Potency result in assay [14], in assay [12], in assay [2], in assay [15], in assay [13] and in assay [10] was “inactive” each time. In addition, the Potency entry in assay [3], in assay [5], in assay [6], in [7], in [11] and in assay [16] was “inactive” each time. For the same compound, the Potency entry in [17] is “inactive”.
Take `COc1ccc(COc2cc3oc(=O)c4cc(C(C)O)ccc4c3cc2OC)cc1` (stereo not drawn): the Potency in [14] was 10.5 µM (active); in assay [1], 10.5 µM (active); in assay [15], 14.8 µM (active); in assay [6], 18.7 µM (active); in [16], 18.7 µM (active). Besides, the Potency entry in [2], in assay [13] and in assay [10] was “inactive” each time.
With `Nc1nccc(-c2ccc3noc(-c4ccc(Cl)cc4)c3c2)n1`, the figures for the Potency in assay [8] and in assay [13] were 7.43 µM (active) and 16.6 µM (active), respectively. Moreover, the Potency result in assay [1], in [2], in assay [15], in assay [10], in assay [3] and in [5] was “inactive” throughout. The Potency result in assay [6], in assay [11] and in assay [16] was “inactive” each time.
Regarding `COc1ccccc1[C@H](c1cccc2ccccc12)[C@@](C)(C#N)C(=O)N1CCC(c2cccc(C(F)(F)F)c2)CC1`, the Potency is 17.2 µM (active) in [12], 6.62 µM (active) in [1], 19.2 µM (active) in [18] and 5.9 µM (active) in [16]. Moreover, the Potency result in assay [7] and in [11] was “inactive” in each case.
Consider `Cc1ccc(NC(=O)c2cccc(C(C)(C)C#N)c2)cc1Nc1ccc2ncn(C)c(=O)c2c1`, for which the Potency in assay [8] was 14.8 µM (active); in [9], 18.7 µM (active); in assay [1], 5.26 µM (active); in [18], 24.1 µM (active); in assay [13] it was 18.7 µM (active); in [5], 1.18 µM (active). In assay [6], the Potency result is “inactive”.
On to `C[C@]1(c2nc3c(C(N)=O)cccc3[nH]2)CCCN1`, for which the Potency in assay [8] was 14.8 µM (active); in [9], 1.18 µM (active); in assay [15], 20.9 µM (active); in assay [13], 9.35 µM (active). In addition, the Potency result in [2], in [3], in [6], in assay [7] and in assay [17] was “inactive” in each case.
As for `C#Cc1cccc(Nc2ncnc3cc(OCCOC)c(OCCOC)cc23)c1`, the Potency in assay [12] was 19.3 µM (active) and 11 µM (active); in assay [15], 16.6 µM (active); in [13], 5.9 µM (active); in assay [19] it was 24.3 µM (active); in [3] it was 18.7 µM (active); in assay [4], 19.3 µM (active) and 6.92 µM (active). In assay [16], the Potency was 11.8 µM (active). For the same compound, the Potency entry in assay [2], in assay [5], in assay [6] and in assay [11] was “inactive” each time.
Take `CCOc1ccc(Cc2cc([C@@H]3O[C@H](CO)[C@@H](O)[C@H](O)[C@@H]3O)ccc2Cl)cc1`: the Potency in assay [8] is 23.5 µM (active); in assay [9] it was 20.9 µM (active). Also, the Potency result in assay [2], in assay [13], in [3], in [6], in assay [11] and in [16] was “inactive” each time.
As for `CC[C@H](Nc1ncnc2nc[nH]c12)c1nc2cccc(F)c2c(=O)n1-c1ccccc1`, the Potency is 0.935 µM (active) in assay [9]; 14.8 µM (active) in [1]; 9.35 µM (active) in assay [15]; 7.64 µM (active) in [18]; 16.6 µM (active) in assay [13]; 20.9 µM (active) in assay [10]. Further, the Potency in assay [4] was 6.85 µM (active); in assay [6], 2.35 µM (active); in [16], 14.8 µM (active). Moreover, the Potency result in [7] was “inactive”.
As for `NC(N)=NC(=O)c1nc(Cl)c(N)nc1N`, the Potency result in assay [14], in [12], in assay [1], in assay [2], in [15] and in assay [10] was “inactive” each time. Further, the Potency entry in [19], in [3], in assay [5], in assay [6], in [7] and in assay [11] was “inactive” in each case. Also, the Potency result in assay [16] and in assay [17] was “inactive” in each case.
With `CCOC(=O)N[C@@H]1CC[C@@H]2[C@@H](C1)C[C@H]1C(=O)O[C@H](C)[C@H]1[C@@H]2C=Cc1ccc(-c2cccc(F)c2)cn1`, the Potency in assay [9] is 16.6 µM (active); in [15], 5.9 µM (active); in assay [18] it was 21.5 µM (active); in assay [13], 16.6 µM (active). Further, the Potency entry in assay [3] and in assay [6] was “inactive” in each case.
